From PubChem BioAssay AID651718 (The Scripps Research Institute Molecular Screening Center, 2012)
In all, about 360,000 compounds went through this assay and about 2,700 (0.75%) were called active. Cut-off read from the data, not from the text of the source: active = inhibition above about 4.5%; inactive = the rest. Many of the other results were omitted from the sample, so actives are more common in it than they were.

test system: Methionine sulfoxide reductase A (Bos taurus); assay: inhibition of methionine sulfoxide reductase A – biochemical, absorbance, bovine, HTS, primary screen (AID 651718); settings: purified bovine MsrA, absorbance read-out; at 15.5 µM; stronger effect = higher value;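 note: 0% = vehicle wells with enzyme and 100% = reference inhibitor wells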

inhibition, inactive:
C=CCOCCN(C)C1=NS(=O)(=O)c2ccccc21 0.32%
CN1C(=O)C2CC(O)C(SC3CC4C(=O)N(C)C(=O)C4CC3O)CC2C1=O (stereo not drawn) -0.2%
CC(C(=O)NC1CCCC1)N1CCN(S(=O)(=O)c2ccccc2Cl)CC1 (stereo not drawn) -0.92%
C=CCN=C1NC(c2ccccc2)C(C(=O)OC)=C(C)N1Cc1ccc(C(F)(F)F)cc1 (stereo not drawn) -1.03%
Brc1cc(/C=N/n2cnnc2)oc1Br 2.05%
CC1=C(N2CCN(c3ncccn3)CC2)CCC1=O 0%
O=S(=O)(c1cccs1)N1CCCc2nc(-c3ccc(Br)cc3)ccc21 0.56%
C[N+](C)(C)CCOP(=O)([O-])OC[C@H](O)CO 0.34%
CN(C)S(=O)(=O)c1cccc(NC(=S)N/N=C/C(=O)c2ccccc2)c1 1.15%
CC(=NNC(N)=O)c1ccc(Cl)c(-n2cccc2)c1 -0.35%
CCCc1ccc(OCc2ccc(C(=O)N/N=C/c3cccc([N+](=O)[O-])c3)o2)c(OC)c1 0.9%
CN1C(=O)C(CC(=O)Nc2ccccc2)S/C1=N/c1nccs1 (stereo not drawn) 1.53%
COc1ccc(/C=N/Nc2ncnc3sc4c(c23)CCCC4)cc1O 4.5%
O=C(/C=C/c1ccco1)NC(=S)N1CCCCC1 2.5%
Cn1nnnc1SCC(=O)Nc1sccc1C(N)=O 0.13%
Cc1nc2ccccn2c(=O)c1NC(=O)c1ccc(Br)o1 2.43%
NC(=O)c1ccc(-c2csnn2)cc1 1.41%
Cn1nc(C(F)(F)F)c2cc(C(=O)N3CCOCC3)sc21 -0.18%
CC1CCCCN1S(=O)(=O)c1ccc(S(=O)(=O)N(CC(=O)Nc2ccccc2)Cc2cccs2)cc1 (stereo not drawn) -0.63%

inhibition, active:
COc1ccc(C2=NS(=O)(=O)N(C)C(C(=O)N3CCCCC3)=C2)cc1 5.54%
O=C(N/N=C/C=C/c1ccco1)c1cccs1 5.18%
CC(=O)N1N=C(c2ccncc2)OC1(Cc1ccccc1)Cc1ccccc1 11.8%
COc1ccc(-c2ccc(Nc3ccc(S(=O)(=O)N4CCCC4)cc3)nn2)cc1OC 5.88%
